Source: PubChem BioAssay (NCATS)
Results filed as inconclusive are left out. More than one record can exist for a structure, and the calls need not agree. Activity calls are given as the source filed them. Unless noted, calls come from the whole dose curve; as a rule, active = well fitted curve in the direction sought with a large enough effect; inconclusive = small, poorly fitted or top-dose-only effect, or another doubt; inactive = no such curve, though single readings can be large; an effect the other way counts as inactive or inconclusive.

How the values were obtained:
[1] = NCATS anti-infectives library activity on HEK293 viability as a counter-qHTS vs the C. elegans viability qHTS (AID 1745854); note: potency is the fitted concentration of half-maximal effect
Procedure, shortened: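 CellTiter-Glo luminescence, read on a CCD imager, scored viability of HEK293 cells after 24 hr compound exposure at 37C. Library tested in several concentrations, 1:5 steps, up to 41.7 uM; digitonin served as control.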

[2] = biological target: Phospholipid hydroperoxide glutathione peroxidase GPX4 (Homo sapiens) (UniProt P36969); assay: Primary qHTS Assay for Inhibitors of Recombinant Selenoprotein Glutathione Peroxidase 4 (GPX4) (AID 1845192); note: nearly all actives have a fitted effect of over 65% in size; for activity change, negative = inhibition: % is set by controls: 0 for no effect and ±100 for the full control effect
Chain of Phospholipid hydroperoxide glutathione peroxidase GPX4 (Homo sapiens) (P36969 whole entry, looked up): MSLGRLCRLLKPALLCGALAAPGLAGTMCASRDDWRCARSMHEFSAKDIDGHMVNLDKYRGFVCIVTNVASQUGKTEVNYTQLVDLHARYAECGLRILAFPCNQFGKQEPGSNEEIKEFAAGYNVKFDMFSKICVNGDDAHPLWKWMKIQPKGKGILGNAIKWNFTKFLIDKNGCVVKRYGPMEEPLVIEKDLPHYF
Procedure, shortened: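 Steps: GPX4 plus compound, 30 min RT; add GR/GSH/NADPH master mix; start with cumene hydroperoxide; read 340/450 nm fluorescence at 0 and 15 min. Finals were 200 nM GPX4, 1 mM GSH, 0.5 mM CHP, 0.5 mM NADPH, 100 nM GR.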

[3] = biological target: Rap guanine nucleotide exchange factor 3 (Homo sapiens) (UniProt O95398); assay: Confirmatory qHTS for antagonist of cAMP-regulated guanine nucleotide exchange factor 3 (EPAC1) (AID 1645880);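 note: plate controls were DMSO only for no effect and full effect of the ATA control for full effect; nearly all actives have a fitted effect of over 55% in size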
Chain of Rap guanine nucleotide exchange factor 3 (Homo sapiens) (O95398 whole entry, looked up): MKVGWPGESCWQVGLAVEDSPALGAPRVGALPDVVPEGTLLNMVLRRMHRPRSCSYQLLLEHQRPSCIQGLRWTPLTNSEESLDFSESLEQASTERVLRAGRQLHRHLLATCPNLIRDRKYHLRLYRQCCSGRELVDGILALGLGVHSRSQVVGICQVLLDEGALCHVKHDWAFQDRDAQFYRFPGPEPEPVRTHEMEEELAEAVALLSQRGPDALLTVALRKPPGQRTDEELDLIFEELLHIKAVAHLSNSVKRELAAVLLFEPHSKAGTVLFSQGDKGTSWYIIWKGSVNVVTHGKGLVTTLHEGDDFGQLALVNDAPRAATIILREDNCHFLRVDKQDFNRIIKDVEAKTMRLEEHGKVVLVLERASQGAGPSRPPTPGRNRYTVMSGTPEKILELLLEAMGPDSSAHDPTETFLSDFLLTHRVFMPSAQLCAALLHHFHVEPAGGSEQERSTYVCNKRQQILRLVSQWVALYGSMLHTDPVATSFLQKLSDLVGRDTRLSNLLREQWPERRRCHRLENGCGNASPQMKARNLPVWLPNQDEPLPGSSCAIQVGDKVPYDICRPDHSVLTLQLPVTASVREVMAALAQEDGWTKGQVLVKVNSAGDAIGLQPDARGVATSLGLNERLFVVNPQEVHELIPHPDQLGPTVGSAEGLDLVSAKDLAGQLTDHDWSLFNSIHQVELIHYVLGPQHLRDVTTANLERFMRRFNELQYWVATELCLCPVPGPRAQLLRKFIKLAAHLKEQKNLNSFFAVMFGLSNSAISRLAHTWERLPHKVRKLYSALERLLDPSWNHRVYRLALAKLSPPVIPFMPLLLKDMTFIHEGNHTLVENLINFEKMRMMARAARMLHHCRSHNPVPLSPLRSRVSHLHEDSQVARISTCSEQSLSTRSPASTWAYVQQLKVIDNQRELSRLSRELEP
Procedure, shortened: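 Released BODIPY-GDP fluoresces less than Rap1-bound BODIPY-GDP; the signal is followed at 480/540 nm at 5-min intervals over 30 min, after 5 min at room temperature. Reactions contain 100 nM EPAC1, 250 nM RAP1B-BODIPY-GDP and 50 uM GDP; results are normalized to ATA and DMSO.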

[4] = biological target: Rap guanine nucleotide exchange factor 3 (Homo sapiens) (UniProt O95398); assay: Confirmatory qHTS for agonist of cAMP-regulated guanine nucleotide exchange factor 3 (EPAC1) (AID 1645881);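 note: EPAC1 catalysed release of BODIPY-GDP from Rap1B seen as fluorescence loss; 100% = effect of cAMP agonist control; nearly all actives have a fitted effect of over 75% in size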
[5] = biological target: Rap guanine nucleotide exchange factor 4 (Homo sapiens) (UniProt Q8WZA2); assay: Confirmatory qHTS for agonist of cAMP-regulated guanine nucleotide exchange factor 4 (EPAC2) (AID 1645884);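 note: nucleotide exchange releases bodipy-GDP from Rap1 and this lowers its fluorescence; % is set by controls: 0 for no effect and ±100 for the full control effect; nearly all actives have a fitted effect of over 65% in size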
Chain of Rap guanine nucleotide exchange factor 4 (Homo sapiens) (Q8WZA2 whole entry, looked up): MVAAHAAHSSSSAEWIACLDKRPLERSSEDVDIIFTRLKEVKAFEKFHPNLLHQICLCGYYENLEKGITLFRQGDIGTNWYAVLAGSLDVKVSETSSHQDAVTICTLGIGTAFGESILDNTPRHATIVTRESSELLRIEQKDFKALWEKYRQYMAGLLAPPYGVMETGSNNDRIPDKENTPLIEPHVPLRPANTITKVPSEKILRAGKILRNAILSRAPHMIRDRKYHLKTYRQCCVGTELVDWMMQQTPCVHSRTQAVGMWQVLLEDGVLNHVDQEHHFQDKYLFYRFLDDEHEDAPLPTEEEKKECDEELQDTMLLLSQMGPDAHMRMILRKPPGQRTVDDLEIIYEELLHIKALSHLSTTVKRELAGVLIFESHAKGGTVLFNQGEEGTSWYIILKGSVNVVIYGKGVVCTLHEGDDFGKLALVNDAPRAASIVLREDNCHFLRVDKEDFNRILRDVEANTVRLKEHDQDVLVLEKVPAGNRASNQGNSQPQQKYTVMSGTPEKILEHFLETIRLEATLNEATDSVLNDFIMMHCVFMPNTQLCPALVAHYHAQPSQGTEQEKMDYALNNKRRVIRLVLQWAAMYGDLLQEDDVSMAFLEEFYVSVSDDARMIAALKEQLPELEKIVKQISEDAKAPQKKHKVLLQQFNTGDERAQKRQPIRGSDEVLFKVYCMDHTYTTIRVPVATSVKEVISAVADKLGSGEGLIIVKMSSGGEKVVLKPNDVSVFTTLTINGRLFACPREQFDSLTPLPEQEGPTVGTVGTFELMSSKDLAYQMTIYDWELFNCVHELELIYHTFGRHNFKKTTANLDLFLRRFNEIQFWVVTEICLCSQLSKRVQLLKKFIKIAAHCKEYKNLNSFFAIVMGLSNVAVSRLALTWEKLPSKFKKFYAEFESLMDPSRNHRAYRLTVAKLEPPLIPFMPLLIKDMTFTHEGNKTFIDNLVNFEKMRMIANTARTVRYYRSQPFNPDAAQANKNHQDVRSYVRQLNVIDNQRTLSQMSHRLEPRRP

[6] = biological target: Rap guanine nucleotide exchange factor 4 (Homo sapiens) (UniProt Q8WZA2); assay: Confirmatory qHTS for antagonist of cAMP-regulated guanine nucleotide exchange factor 4 (EPAC2) (AID 1645885); note: nearly all actives have a fitted effect of over 25% in size; note: potency is the fitted concentration of half-maximal effect; for activity change, negative = inhibition: % is set by controls: 0 for no effect and ±100 for the full control effect
[7] = biological target: Catechol O-methyltransferase (Homo sapiens) (UniProt P21964); assay: Confirmatory Screen for Target Class Profiling of Small Molecule Inhibitors of Methyltransferases (AID 1745852; calls by dose curve; for activity change, negative = inhibition: % is set by controls: 0 for no effect and ±100 for the full control effect); settings: MTase-Glo luminescence, SAH detection, recombinant enzyme; measured here: COMT max response; stronger effect = lower value
Chain of Catechol O-methyltransferase (Homo sapiens) (P21964 whole entry, looked up): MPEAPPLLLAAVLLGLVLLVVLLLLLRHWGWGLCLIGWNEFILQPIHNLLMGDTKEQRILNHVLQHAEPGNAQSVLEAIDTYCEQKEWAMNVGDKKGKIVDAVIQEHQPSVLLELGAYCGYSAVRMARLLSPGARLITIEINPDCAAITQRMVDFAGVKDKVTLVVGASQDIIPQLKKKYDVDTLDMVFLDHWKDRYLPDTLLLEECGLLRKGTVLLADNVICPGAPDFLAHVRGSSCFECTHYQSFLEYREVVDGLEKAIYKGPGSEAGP

[8] = biological target: Guanidinoacetate N-methyltransferase (Homo sapiens) (UniProt Q14353); assay: as above; settings: MTase-Glo luminescence, SAH detection, recombinant enzyme; at 57.3 µM (top of the series)
[9] = biological target: Nicotinamide N-methyltransferase (Homo sapiens) (UniProt P40261); assay: as above; settings: MTase-Glo luminescence, SAH detection, recombinant enzyme; measured here: NNMT max response; stronger effect = lower value
Chain of Nicotinamide N-methyltransferase (Homo sapiens) (P40261 whole entry, looked up): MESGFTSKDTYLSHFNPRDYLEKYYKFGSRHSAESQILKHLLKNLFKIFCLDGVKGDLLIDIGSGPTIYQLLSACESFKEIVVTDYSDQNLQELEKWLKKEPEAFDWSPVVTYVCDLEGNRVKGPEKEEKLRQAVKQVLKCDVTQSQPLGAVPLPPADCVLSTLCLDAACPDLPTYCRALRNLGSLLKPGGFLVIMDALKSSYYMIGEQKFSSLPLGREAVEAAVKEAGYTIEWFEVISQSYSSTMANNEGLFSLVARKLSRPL

[10] = biological target: Phenylethanolamine N-methyltransferase (Homo sapiens) (UniProt P11086); assay: as above; settings: MTase-Glo luminescence, SAH detection, recombinant enzyme; measured here: PNMT max response; stronger effect = lower value
Chain of Phenylethanolamine N-methyltransferase (Homo sapiens) (P11086 whole entry, looked up): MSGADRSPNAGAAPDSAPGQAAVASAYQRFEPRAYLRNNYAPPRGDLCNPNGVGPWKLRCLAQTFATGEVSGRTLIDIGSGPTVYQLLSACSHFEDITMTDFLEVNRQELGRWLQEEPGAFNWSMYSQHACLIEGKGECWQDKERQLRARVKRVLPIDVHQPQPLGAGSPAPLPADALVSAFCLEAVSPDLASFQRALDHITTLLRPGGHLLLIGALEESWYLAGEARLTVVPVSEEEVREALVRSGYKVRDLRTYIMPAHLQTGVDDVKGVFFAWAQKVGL

[11] = biological target: Metallo-beta-lactamase type 2 (Klebsiella pneumoniae) (UniProt C7C422); assay: qHTS to identify inhibitors of the New Delhi Metallo-beta-lactamase (NDM): assay validation screen against the NCATS LOPAC Collection (AID 1794843);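 note: nitrocefin turnover by NDM-1 measured as 485 nm absorbance at plateau; % is set by controls: 0 for no effect and ±100 for the full control effect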
Chain of Metallo-beta-lactamase type 2 (Klebsiella pneumoniae) (C7C422 whole entry, looked up): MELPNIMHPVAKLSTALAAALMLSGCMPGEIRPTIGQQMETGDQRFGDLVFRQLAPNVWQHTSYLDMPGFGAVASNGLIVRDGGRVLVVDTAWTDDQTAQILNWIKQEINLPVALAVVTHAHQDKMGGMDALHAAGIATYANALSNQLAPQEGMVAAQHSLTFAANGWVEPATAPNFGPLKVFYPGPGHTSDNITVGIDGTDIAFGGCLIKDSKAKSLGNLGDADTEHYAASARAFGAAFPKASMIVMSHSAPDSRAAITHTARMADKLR
Procedure, shortened: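 NDM-1 at 2 nM final in 50 mM HEPES pH 7.0, 1 uM ZnSO4, 0.01% Tween20, preincubated with LOPAC compounds pinned in DMSO; 50 uM nitrocefin (stock) added. Hydrolysis read as absorbance at 485 nm in the plateau phase.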

[12] = biological target: Glutathione peroxidase 1 (Homo sapiens) (UniProt P07203); assay: Primary qHTS Assay for Inhibitors of Recombinant Selenoprotein Glutathione Peroxidase 1 (GPX1) (AID 1845191); note: nearly all actives have a fitted effect of over 65% in size
Chain of Glutathione peroxidase 1 (Homo sapiens) (P07203 whole entry, looked up): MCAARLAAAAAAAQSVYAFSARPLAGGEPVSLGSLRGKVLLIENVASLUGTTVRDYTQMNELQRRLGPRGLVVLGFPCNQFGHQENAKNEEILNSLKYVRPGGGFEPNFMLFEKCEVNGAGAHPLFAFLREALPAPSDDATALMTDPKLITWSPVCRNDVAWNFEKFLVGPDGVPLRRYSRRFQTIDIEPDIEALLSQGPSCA
Procedure, shortened: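 GR-coupled readout: NADPH consumption tracked by fluorescence, ex 340/em 450 nm, at t=0 and after 15 min at RT. Final mix 10 nM GPX1, 1 mM GSH, 0.5 mM CHP, 0.5 mM NADPH, 100 nM GR, 0.01% BSA, following 30 min enzyme–compound preincubation.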

[13] = Viability counterscreen for antagonist of constitutive androstane receptor (CAR) against the NCATS DSHEA and TCM libraries (AID 1794837);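 note: compound exposure lasted 24 h before viability reading; 0% is about no effect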
Procedure, shortened: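 Cells: HepG2 line carrying CYP2B6 reporter and hCAR, seeded and attached 5 h. Then pin-transferred test substances plus agonist CITCO at 48 uM final; 24 h incubation; fluorogenic viability reagent, 1 h.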

[14] = Viability counterscreen for agonist of constitutive androstane receptor (CAR) against the NCATS DSHEA and TCM libraries (AID 1794838);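 note: HepG2 cells with CYP2B6 reporter and hCAR plus 0.75 µM PK11195 antagonist; 0% is about no effect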
Procedure, shortened: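 Cell health was measured as CellTiter-Fluor signal in HepG2-CYP2B6-hCAR cells treated for 24 h with substances alongside the hCAR antagonist PK11195 (0.75 uM final).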

[15] = biological target: Nuclear receptor subfamily 1 group I member 3 (Homo sapiens) (UniProt Q14994); assay: Primary qHTS for agonist of constitutive androstane receptor (CAR) against the NCATS DSHEA and TCM libraries (AID 1794839);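 note: HepG2 cells expressing human CAR with a CYP2B6 reporter plus PK11195 antagonist; luciferase reporter luminescence read with ONE-Glo; 0% is about no effect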
Chain of Nuclear receptor subfamily 1 group I member 3 (Homo sapiens) (Q14994 whole entry, looked up): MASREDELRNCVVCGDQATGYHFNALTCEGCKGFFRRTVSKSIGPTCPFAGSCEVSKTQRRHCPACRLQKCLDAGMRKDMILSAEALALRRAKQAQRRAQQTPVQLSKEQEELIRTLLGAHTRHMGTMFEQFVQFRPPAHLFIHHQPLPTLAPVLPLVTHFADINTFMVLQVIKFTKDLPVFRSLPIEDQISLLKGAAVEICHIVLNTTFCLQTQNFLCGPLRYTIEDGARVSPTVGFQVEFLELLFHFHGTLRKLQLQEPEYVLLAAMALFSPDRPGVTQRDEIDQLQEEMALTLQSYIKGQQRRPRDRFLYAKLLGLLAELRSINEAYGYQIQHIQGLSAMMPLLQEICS
Procedure, shortened: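 qHTS, agonist mode: HepG2-CYP2B6-hCAR, 2,500 cells/well, 5 h attach; cpds + PK11195 0.75 µM final; 24 h, 37 °C, 5% CO2. Readouts: CellTiter-Fluor (405/540 nm), then ONE-Glo luminescence.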

[16] = HepG2 viability counterscreen (readout 2: ATP content) against the NCATS DSHEA and TCM libraries (AID 1794840); note: 0% is about no effect
Procedure, shortened: (§1)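 Same wells read twice: first fluorescence from cleaved GF-AFC substrate (25 uM final, 30 min, 37C) for live-cell protease, then CellTiter-Glo luminescence after 30 min at room temperature for ATP. HepG2 cells were exposed ~24 h to substances.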

[17] = biological target: Rap guanine nucleotide exchange factor 3 (Homo sapiens) (UniProt O95398); assay: Counterscreen qHTS for agonist of cAMP-regulated guanine nucleotide exchange factor 3 (EPAC1) (AID 1645889); note: nearly all actives have a fitted effect of over 40% in size; note: potency is the fitted concentration of half-maximal effect; for activation: % of control where 0% means no effect
Procedure, shortened: (§2)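 Rap1B–BODIPY-GDP (250 nM) with 50 uM GDP; compounds pin-transferred to 9.74 nM–152 uM final (activator) or from 7.32 nM upwards (inhibitor). Fluorescence Ex/Em 480/540 nm read at 5 and 30 min, then after adding cAMP or buffer, at room temperature.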

[18] = HepG2 viability counterscreen (readout 1: protease activity) against the NCATS DSHEA and TCM libraries (AID 1794841);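 note: cells exposed to compounds for about 24 h before the protease read; 0% is about no effect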
Procedure, shortened: as §1

[19] = biological target: Rap guanine nucleotide exchange factor 3 (Homo sapiens) (UniProt O95398); assay: Counterscreen qHTS for antagonist of cAMP-regulated guanine nucleotide exchange factor 3 (EPAC1) (AID 1645888); note: % of control where 0% means no effect
Procedure, shortened: as §2

[20] = NCATS anti-infectives library activity on the primary C. elegans qHTS viability assay (AID 1745855; calls by dose curve; note: potency is the fitted concentration of half-maximal effect)
Procedure, shortened: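 Titration-based screen in worms: eggs hatched overnight in M9, L1 larvae fed TOP10 capsules in S medium with compound, incubated 21 °C for 7 days; fluorescent objects gated by size and intensity at days 0, 3 and 7.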

NCCC(O)(P(=O)(O)O)P(=O)(O)O
inactive: Potency [1] | Potency [2]

CC(C)C[C@H]1C(=O)N2CCC[C@H]2[C@]2(O)O[C@](NC(=O)[C@@H]3C=C4c5cccc6[nH]c(Br)c(c56)C[C@H]4N(C)C3)(C(C)C)C(=O)N12
3.94%: activity change, negative = inhibition [8]
7.86%: activity [7]
4.08%: activity [10]
inactive: Potency [3] | outcome [4] | Potency [5] | Potency [6] | outcome [11] | Potency [2]
-2.85%: activity [9]

CC(C)(C)NC(=O)[C@@H]1CN(Cc2cccnc2)CCN1C[C@@H](O)C[C@@H](Cc1ccccc1)C(=O)N[C@H]1c2ccccc2C[C@H]1O
inactive: Potency [1] | Potency [12] | Potency [2]

Nc1nc2ncc(CNc3ccc(C(=O)N[C@@H](CCC(=O)O)C(=O)O)cc3)nc2c(=O)[nH]1
inactive: outcome [13] | outcome [14] | outcome [15] | outcome [16]

C=C1C(=C/C=C2\CCC[C@]3(C)[C@@H]([C@H](C)/C=C/[C@@H](O)C4CC4)CC[C@@H]23)C[C@@H](O)C[C@@H]1O
inactive: Potency [1] | Potency [12] | Potency [2]

CC1=C(C(=O)OC(C)C)C(c2cccc([N+](=O)[O-])c2)C(C(=O)OC2CN(C(c3ccccc3)c3ccccc3)C2)=C(N)N1 (stereo unspecified)
inactive: Potency [3] | outcome [4] | Potency [5] | Potency [6] | Potency [12] | Potency [2]

CCCCC1=NC2(CCCC2)C(=O)N1Cc1ccc(-c2ccccc2-c2nn[nH]n2)cc1
inactive: Potency [1] | Potency [12] | Potency [2]

CCN(CC)C(=O)/C(C#N)=C/c1cc(O)c(O)c([N+](=O)[O-])c1
inactive: Potency [1] | Potency [12] | Potency [2]

Oc1ccc(Cl)cc1Sc1cc(Cl)ccc1O
active: Potency [6] 31.2 µM
inactive: outcome [4] | Potency [5] | activity change, negative = inhibition [6] -4.98% [at 12.7 µM] | activation [17] 18.9% [at 30.8 µM]

COc1cc2c(cc1O)CC[C@@H]1[C@@H]2CC[C@]2(C)[C@@H](O)CC[C@@H]12
inactive: Potency [3] | outcome [4] | Potency [5] | Potency [6] | outcome [11] | Potency [12] | Potency [2]

Nc1ccc(C(=O)O)cc1
inactive: outcome [13] | outcome [14] | outcome [15] | outcome [16] | outcome [18] | Potency [12] | Potency [2]

CC(Cc1cccc(C(F)(F)F)c1)NCCOC(=O)c1ccccc1 (stereo unspecified)
active: Potency [6] 49.4 µM
inactive: outcome [4] | Potency [5]

COc1cccc2c1C(=O)c1c(O)c3c(c(O)c1C2=O)C[C@@](O)(C(C)=O)C[C@@H]3O[C@H]1C[C@H](N)[C@H](O)[C@H](C)O1
inactive: Potency [3] | outcome [4] | Potency [5] | Potency [6] | activity change, negative = inhibition [19] 47.7% [at 30.8 µM] | Potency [12] | Potency [2]
active: Potency [17] 14.1 µM | Potency [1] 5.62 µM | Potency [20] 5.78 µM
